Assay results as given in the supplement of paper PMC10127200.
Values joined by “and” are separate entries in the source; they are usually repeats but may differ in a detail not shown here. Equal entries are not always repeated. Structures can show the parent of a compound that is named as a salt.

Tests used:
Assay in all cases: Euclidean distance of Cell Painting phenotypic profile (signed KS, 77 features) to DMSO centroid (dimensionless distance); 5 or 10 uM (library dependent); higher = stronger phenotypic change vs DMSO (phenoactivity)
Conditions in all cases: 48 h
[1] = test system: 786-O
How it was run: (§1)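 Phenoactivity is defined as the Euclidean distance from a compound profile to the median vehicle profile. Each profile comprised 77 Harmony features, scored as signed Kolmogorov-Smirnov statistics versus same-plate vehicle wells, then plate-position corrected, correlation-weighted and replicate-averaged at the top dose. Five cancer lines and one healthy fibroblast line were exposed to library compounds for 48 h at 10 or 5 uM (0.1% DMSO final).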

[2] = test system: A549
How it was run: as §1

[3] = test system: DU145
How it was run: as §1

[4] = test system: FB
How it was run: as §1

[5] = test system: HEPG2
How it was run: as §1

[6] = test system: OVCAR4
How it was run: as §1

| Compound | Euclidean distance [1] | Euclidean distance [2] | Euclidean distance [3] | Euclidean distance [4] | Euclidean distance [5] | Euclidean distance [6] |
| --- | --- | --- | --- | --- | --- | --- |
| OCCN(CCO)c1nc(N2CCCCC2)c2nc(N(CCO)CCO)nc(N3CCCCC3)c2n1 [Dipyridamole] | 1.24 | 0.954 | 1.33 | 0.963 | 0.833 | 0.968 |
| CC[C@@H](C)Nc1cc(C(=O)N[C@H]2C[C@H]3CC[C@@H](C2)N3c2ccc(C(=O)C3CC3)cn2)c(C)cc1C(N)=O | 3.1 | 3.1 | 3.17 | 3.15 | 4.37 | 3.3 |
| CC(=O)c1c(C)c2cnc(Nc3ccc(N4CCNCC4)cn3)nc2n(C2CCCC2)c1=O | 5.92 and 5.88 | 3.42 and 3.04 | 5.03 and 4.42 | 6.3 and 5.78 | 5.39 and 4.73 | 5.52 and 5.47 |
| CC(C)[C@H]1C(=O)N[C@@H](CCCNC(=N)N)C(=O)NCC(=O)N[C@@H](CC(=O)O)C(=O)N[C@H](Cc2ccccc2)C(=O)N1C [Cilengitide] | 2.25 | 1.28 | 0.875 | 1.15 | 4.37 | 2.86 |
| CC(C)COc1ccc(CNC(=O)N(Cc2ccc(F)cc2)C2CCN(C)CC2)cc1 [Pimavanserin] | 4.02 | 4.29 | 3 | 5.4 | 5.24 | 3.47 |
| CN(CCOc1ccc(CC2SC(=O)NC2=O)cc1)c1ccccn1 (configuration not stated) [Rosiglitazone maleate] | 0.964 | 0.896 | 1.89 | 1.31 | 0.95 | 1.34 |
| C[C@]1(O)C[C@@H](c2nc(-c3ccc4ccc(-c5ccccc5)nc4c3)c3c(N)nccn32)C1 [OSI-906 (Linsitinib)] | 1.12 | 1.34 | 0.877 | 1.19 | 1.12 | 1.27 |
| Cc1ccc(NS(=O)(=O)c2cccc(C#N)c2)c2[nH]cc(C#N)c12 | 1.84 | 2.34 | 1.67 | 1.89 | 2.04 | 2.09 |
| O=S(=O)(c1ccccc1)c1cnc2c(N3CCNCC3)cccc2c1 | 0.96 | 0.917 | 0.761 | 0.827 | 1.94 | 0.986 |
| Nc1ncnc2c1ncn2C1OC(COP(=O)(O)O)C(O)C1O (configuration not stated) [Adenosine 5'-monophosphate monohydrate] | 0.685 | 0.894 | 0.9 | 0.831 | 0.601 | 1.27 |
| CC(=O)Oc1ccccc1C(=O)O [Aspirin] | 0.701 | 0.531 | 0.625 | 0.734 | 0.608 | 0.816 |
| Cc1onc(-c2ccccc2)c1-c1ccc(S(N)(=O)=O)cc1 [Valdecoxib] | 1.12 | 1.19 | 0.983 | 1.21 | 0.509 | 1.58 |
